Hits are enriched below; roughly 3% of the tested compounds scored in any of these assays.
SENP8 block-1: blocks human SENP8 cleavage of Nedd8 substrate. Q96LD8. recombinant SENP8, Nedd8 substrate fluorescence. inhibition, % at 20 µM. 360,000 tested, 0.64% active; in the data active means inhibition mostly above about 40%, no sharp cut-off; inactive means mostly below about 27%
PPC-1+TRAIL kill: PPC-1 cancer cell killing with TRAIL present; 220,000 tested, 0.41% active; PPC-1 cells + TRAIL, ATPLite viability luminescence; AID 1443; cell killing (% activity), % at 4 µM or 5 µM;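 active means cell killing above 50% in the first pass at 4 µM, then a duplicate retest at 5 µM averaging 50% or more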;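 further: plate controls were cells with TRAIL plus DMSO for no effect and medium-only wells lacking cells for full effect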
SENP7 inh: SENP7 protease inhibition; inhibition, % at 5 µM; Q9BQF6; 330,000 tested, 1.5% active; recombinant SENP7, Z-RLRGG-aminoluciferin luminescence, 40 min;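 active means inhibition above about 50% at the single test dose, limit read from the data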;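 further: plate controls were DMSO with enzyme for no effect and no enzyme buffer wells for full effect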
Target sequence (Q9BQF6 706-1050 limits assumed): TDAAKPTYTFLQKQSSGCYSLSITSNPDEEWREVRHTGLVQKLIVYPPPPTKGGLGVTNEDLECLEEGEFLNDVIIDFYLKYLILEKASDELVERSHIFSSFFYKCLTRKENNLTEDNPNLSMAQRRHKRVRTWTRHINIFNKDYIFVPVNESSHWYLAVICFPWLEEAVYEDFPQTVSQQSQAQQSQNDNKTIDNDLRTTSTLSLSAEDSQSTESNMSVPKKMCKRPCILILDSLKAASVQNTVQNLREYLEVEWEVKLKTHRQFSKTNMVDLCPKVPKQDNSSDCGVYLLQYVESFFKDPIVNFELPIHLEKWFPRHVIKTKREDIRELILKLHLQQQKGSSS
SENP6 block: SENP6 protease inhibition | Recombinant SENP6 catalytic domain, aminoluciferin luminescence | inhibition, % at 10 µM | 330,000 tested, 1.8% active | Q9GZR1;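 active means inhibition above about 50% at the single tested dose, limit read from the data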;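 further: plate controls were DMSO wells with enzyme for no effect and DMSO wells lacking enzyme for full effect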
TRAIL sens C8: sensitizes caspase-8 expressing cells to TRAIL; NB7+C8 cells + TRAIL, ATPlite viability luminescence; inhibition (viability loss, TRAIL sensitization), % at 10 µM; AID 624354; 360,000 tested, 1% active;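 active means compounds causing at least 50% loss of cell viability in the single-dose screen, relative to plate controls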
SENP8 block-2: inhibitors of human SENP8 protease; purified SENP8, Z-RLRGG-aminoluciferin cleavage, luminescence; inhibition, % at 10 µM; 330,000 tested, 1.2% active; in the data active means inhibition above about 50%
* hit, by the source's call.

How did CC(C)Sc1nc2sc(-c3ccccc3)cc2c(=O)n1N do in these assays?
SENP8 block-1: -88; PPC-1+TRAIL kill: 37; SENP7 inh: 4; SENP6 block: -7; TRAIL sens C8: 2; SENP8 block-2: 5

Results for COc1cc(/C=C2\C(=O)N(c3ccccc3)N=C2C)ccc1Oc1ccc([N+](=O)[O-])cc1[N+](=O)[O-] ?
SENP8 block-1: 58*; PPC-1+TRAIL kill: -3; TRAIL sens C8: 10

Results for COc1ccc(NC(=O)CSc2nc(N)c3cc4c(nc3n2)CCCC4)cc1 ?
SENP8 block-1: -41; PPC-1+TRAIL kill: 15; SENP7 inh: 5; SENP6 block: -11; TRAIL sens C8: 37; SENP8 block-2: -13

What do the screens show for `COc1ccc(CN(C)C(=O)c2ccc3c(=O)n4c(nc3c2)CCC4)c(OC)c1`?
SENP8 block-1: -110; SENP7 inh: 7; SENP6 block: -7; TRAIL sens C8: 4; SENP8 block-2: -8

Results for CC(=O)c1ccc2c(c1)N(Cc1ccc3ccccc3c1)C(=O)C(C)S2 (stereo unspecified) ?
SENP8 block-1: 10; TRAIL sens C8: 7

Results for O=C(Oc1c(CN2CCOCC2)cc(Cl)c2cccnc12)c1ccccc1F ?
SENP8 block-1: 19; PPC-1+TRAIL kill: 23; SENP7 inh: 0; SENP6 block: -2; TRAIL sens C8: 54*; SENP8 block-2: 0

Results for O=C(N/N=C/c1ccc(O)c(O)c1O)/C(=C/c1ccc([N+](=O)[O-])cc1)NC(=O)c1ccccc1 ?
SENP8 block-1: 72*; PPC-1+TRAIL kill: 28; SENP7 inh: 2; SENP6 block: 18; TRAIL sens C8: 5; SENP8 block-2: 0

How did Cn1c(NCCN2CCCC2)nc2cc(-c3ccccc3)sc2c1=O do in these assays?
SENP8 block-1: -144; TRAIL sens C8: 7

What do the screens show for `Cc1cc(=O)n2[nH]c(N)c(N=Nc3ccccc3F)c2n1`?
SENP8 block-1: 32; PPC-1+TRAIL kill: 15; SENP7 inh: 86*; SENP6 block: 94*; TRAIL sens C8: -12; SENP8 block-2: 85*

Results for Cc1ccc2cc(/C=N/Nc3nc4ccccc4[nH]3)c(Cl)nc2c1 ?
SENP8 block-1: -23; PPC-1+TRAIL kill: 0; TRAIL sens C8: 87*

What do the screens show for `Cc1cc(CNCCN(C)C)c(C)n1-c1cc(S(=O)(=O)N2CCOCC2)ccc1N1CCCC1`?
SENP8 block-1: 13; TRAIL sens C8: -3

Results for Nc1nc2cc(Br)ccc2o1 ?
SENP8 block-1: 9; TRAIL sens C8: 4

How did CC(=O)c1cccc(NC(=O)c2ccc(C)c(S(=O)(=O)N3CCOCC3)c2)c1 do in these assays?
SENP8 block-1: 9; SENP7 inh: 5; SENP6 block: -20; TRAIL sens C8: -7; SENP8 block-2: 2

How did C#CCNC(=O)C[C@@H]1C[C@@]2(C(=O)OCC)CCCC=C2N(Cc2ccccc2)C1=O do in these assays?
SENP8 block-1: 18; TRAIL sens C8: -14

Results for Cc1ccc(S(=O)(=O)N2CCCCC2)cc1NC(=O)c1cnccn1 ?
SENP8 block-1: 2; SENP7 inh: -6; SENP6 block: -13; TRAIL sens C8: 7; SENP8 block-2: -7

How did COc1ccc(C=NNC(=O)NN=Cc2ccc(OC)c(OC)c2)cc1OC do in these assays?
SENP8 block-1: -7; TRAIL sens C8: 72*

Results for COn1c(SCc2ccc(C)cc2C)nc2ccccc2c1=O ?
SENP8 block-1: 15; PPC-1+TRAIL kill: -13; SENP7 inh: -7; SENP6 block: -18; TRAIL sens C8: 58*; SENP8 block-2: -9

What do the screens show for `O=Cc1ccc(OC(=O)/C=C/c2ccccc2)cc1`?
SENP8 block-1: 15; SENP7 inh: -17; SENP6 block: -36; TRAIL sens C8: -2; SENP8 block-2: -36

Results for C=C(C)CSc1nc2ncccc2[nH]1 ?
SENP8 block-1: 10; PPC-1+TRAIL kill: 0; SENP7 inh: 5; SENP6 block: -13; TRAIL sens C8: -8; SENP8 block-2: 4

Bioassay records as filed in PubChem.
